# Source: PubChem BioAssay (NCATS)
# Inconclusive results are not listed. A call without a number means that no potency is given here. The source made the active and inactive calls. Calls come from the whole dose curve; as a rule, active = well fitted curve in the direction sought with a large enough effect; inconclusive = small, poorly fitted or top-dose-only effect, or another doubt; inactive = no such curve, though single readings can be large; an effect the other way counts as inactive or inconclusive.
# Assays:
# [1] = qHTS Screen of the MIPE 4.0 Collection Against Ewings Sarcoma (TC71) (AID 1259253); note: nearly all actives have a fitted effect of over 40% in size; note: potency is the fitted concentration of half-maximal effect
# Procedure, shortened: (§1)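 Cells plated in serum-containing RPMI (5% FBS) and treated with compound dilutions for 48 h. Readout luminescent viability; normalization relied on vehicle (no inhibition) and media-only columns (full inhibition).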
# [2] = P-glycoprotein substrates identified in KB-3-1 adenocarcinoma cell line, qHTS therapeutic library screen (AID 1346986); note: nearly all actives have a fitted effect of over 60% in size;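 note: potency is the fitted concentration of half-maximal effect; potency is for cytotoxicity meaning loss of cell viability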
# Procedure, shortened: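 Counter-screen: cherry-picked hits retested in the KB pair and in HEK-293 pcDNA/MDR-19 cells ± tariquidar. Primary screen used 72 h CellTiter-Glo viability in KB-3-1 and KB-8-5-11.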
# [3] = NS1 protein of Zika virus - qHTS assay to identify small molecule inhibitors in human HEK 293 cells (AID 1347053); note: nearly all actives have a fitted effect of over 55% in size; note: potency is the fitted concentration of half-maximal effect
# Procedure, shortened: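 Following 20 h seeding, HEK 293 cells took compound, then 1 h later ZIKV MR766 (MOI = 0.5). Incubation ran 24 h at 37 C before TR-FRET detection of NS1; a drop in signal indicates inhibition.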
# [4] = qHTS Screen of the MIPE 4.0 Collection Against Ewings Sarcoma (TC32) (AID 1259256); note: nearly all actives have a fitted effect of over 45% in size; note: potency is the fitted concentration of half-maximal effect
# Procedure, shortened: as §1
# [5] = Identifying Small Molecule Inhibitors of Pancreatic Cancer Stem Cells (SN12C, Adherent) (AID 1259358);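 note: cell survival measured after 48 h of compound exposure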
# Procedure, shortened: (§2)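 Pre-formed 14-day tumor spheroids or adherent cells dosed and incubated 48 h, 37C, 5% CO2. Viability assessed by CellTiter-Glo.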
# [6] = Identifying Small Molecule Inhibitors of Pancreatic Cancer Stem Cells (A278, Adherent) (AID 1259361);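 note: viability read after 48 h compound exposure; nearly all actives have a fitted effect of over 35% in size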
# Procedure, shortened: as §2
# [7] = P-glycoprotein substrates identified in KB-8-5-11 adenocarcinoma cell line, qHTS therapeutic library screen (AID 1346987); note: nearly all actives have a fitted effect of over 65% in size
# Procedure, shortened: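 P-gp-mediated resistance screen: KB-8-5-11 cells treated 72 h with compounds in dose-response. CellTiter-Glo viability.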
# [8] = qHTS Screen of the MIPE 4.0 Collection Against Ewings Sarcoma (EW8) (AID 1259255); note: nearly all actives have a fitted effect of over 35% in size; note: potency is the fitted concentration of half-maximal effect
# Procedure, shortened: as §1
# [9] = Identifying Small Molecule Inhibitors of Pancreatic Cancer Stem Cells (A2780, Spheroid) (AID 1259357); conditions: Potency: A2780 spheroid viability;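 note: spheroids pre-formed over 14 days in stem cell medium on hydrogel; compound exposure lasted 48 h before the ATP luminescence read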
# Procedure, shortened: as §2
smiles,measurement,setting,value
COc1ccc(-c2cc3nccn3c(Nc3ncccc3C(N)=O)n2)cc1OC,Potency,[1],2.64 µM (active)
same,Potency,[2],6.51 µM (active)
same,Potency,[3],inactive
Cc1nn(Cc2ccccc2Cl)c(C)c1CN(C)CC(O)COc1ccc(Cl)cc1 (centres undefined),Potency,[1],23.5 µM (active)
same,Potency,[4],23.5 µM (active)
same,Potency,[5],inactive
same,Potency,[3],inactive
CCCCn1c(=O)n(Cc2ccccc2F)c(=O)c2[nH]c(Cc3ccc(NC(C)=O)cc3)nc21,Potency,[1],20.9 µM (active)
same,Potency,[4],inactive
same,IC50 (viability decrease),[6],13.2 µM (active)
same,Potency,[2],inactive
same,Potency,[7],inactive
same,Potency,[3],inactive
CC=C(C(=CC)c1ccc(O)cc1)c1ccc(O)cc1,Potency,[3],inactive
NC(=O)c1noc([C@H](CCCC2CCCCC2)CC(=O)NO)n1,Potency,[1],26.4 µM (active)
same,Potency,[8],18.7 µM (active)
same,Potency,[3],13.2 µM (active)
C[C@]12CC[C@@H]3c4ccc(O)cc4CC[C@H]3[C@H]1[C@@H](O)[C@@H](O)[C@H]2O,Potency,[8],inactive
same,Potency,[4],inactive
same,Potency,[2],inactive
same,Potency,[7],inactive
same,Potency,[3],inactive
CC(=O)Nc1cccc(-n2c(=O)n(C3CC3)c(=O)c3c(Nc4ccc(I)cc4F)n(C)c(=O)c(C)c32)c1,Potency,[4],23.5 µM (active)
same,Potency,[9],inactive
same,Potency,[7],inactive
CN(CC=CC#CC(C)(C)C)Cc1cccc2ccccc12,Potency,[1],inactive
same,Potency,[8],inactive
same,Potency,[7],inactive
CCC(=O)NCC[C@@H]1CCc2ccc3c(c21)CCO3,Potency,[8],inactive
same,Potency,[4],inactive
same,Potency,[7],inactive
same,Potency,[3],inactive
CC(=O)O[C@]1(C(C)=O)CC[C@H]2[C@@H]3C=C(Cl)C4=CC(=O)[C@@H]5C[C@H]5[C@]4(C)[C@@H]3CC[C@@]21C,Potency,[1],13.2 µM (active)
same,Potency,[4],16.6 µM (active)
same,Potency,[2],inactive
same,Potency,[7],inactive
same,Potency,[3],inactive
Cc1ccc(NC(=O)c2cccc(N(C)C)c2)cc1NC(=O)c1ccc(O)cc1,Potency,[1],0.526 µM (active)
same,Potency,[4],1.05 µM (active)
same,Potency,[7],inactive
CN1CC(=O)NC1=NC(=O)Nc1cccc(Cl)c1,Potency,[8],inactive
same,Potency,[4],inactive
same,Potency,[7],inactive
same,Potency,[3],inactive
